Consider 40 molecules from PubChem BioAssay (NCI).

The structures appear in SMILES notation. The panel holds about 79,000 compounds, 15% with a hit somewhere; the sample as a whole holds those more often. A number with no mark means an inactive call. Calls of active or inactive are those of the source. Rule as the data show it: active = growth inhibition above about 70%; inactive = the rest.

A short description of the experiment: NCI Yeast Anticancer Drug Screen. Data for the mlh1 rad18 strain (AID 175). As to conditions: S. cerevisiae mlh1 rad18 strain growth inhibition; at 50.0 µM (retest, dose inferred, filed as 5.0); active compounds read high. In a few lines: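 Inhibition values reflect reduced growth of mutant yeast versus vehicle-treated controls following compound exposure; the mutations affect DNA damage repair.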
For `COC(=O)[C@H]1O[C@H]1c1ccncc1`, the growth inhibition was -13%.

With `O=[N+]([O-])c1ccc(NSc2ccccc2)cc1`, the growth inhibition is 99% (active).

With `OCCOCCO[P+]1(OCCOCCO)n2c3ccc2C(c2ccccc2)=C2C=CC(=N2)C(c2ccccc2)=c2ccc(n21)=C(c1ccccc1)C1=NC(=C3c2ccccc2)C=C1`, the growth inhibition was 98% (active).

With `NCCSC1(O)C(=O)c2ccccc2-c2ccccc21` (stereo not given), the growth inhibition was 99% (active).

On to `C/C=C(\C)C(=O)O[C@@H]1CC(C)(C)CC2C3=CCC4[C@]56CC[C@](O)(OC5)C(C)(C)C6CC[C@@]4(C)C3(C)CC[C@]21C(=O)O` (stereo not given in full), for which the growth inhibition was 94% (active).

Take `CSC(=S)NN=C1CCCCC1`: the growth inhibition is 96% (active).

`O=C1c2ccccc2C(O)(C#Cc2ccccc2)c2cnccc21` (stereo not given): the growth inhibition was 96% (active).

As to `CCCCCC(CCCCC)C(=O)O`, the growth inhibition is 60%.

Turning to `CC(C)(N=Nc1ccc([N+](=O)[O-])cc1)[N+](=O)[O-]`, the growth inhibition is 99% (active).

On to `CCCCCCCCCCCCCC(=O)N1CCOCC1`, for which the growth inhibition was 99% (active).

With `CCOc1ccccc1-c1nc2c(s1)C(=O)c1ccccc1C2=O`, the growth inhibition is 98% (active).

In the case of `c1ccc2c(c1)C[n+]1ccc3ccccc3c1-c1c3ccccc3cc[n+]1C2`, the growth inhibition was 21%.

Take `Nc1cc2c(c[n+](CCCCCCCCCC[n+]3cc4c5ccccc5c(N)cc4c4ccccc43)c3ccccc23)c2ccccc12`: the growth inhibition is 95% (active).

For `Cc1ccc(N=C(N)NN=C(c2ccc(Cl)cc2)c2ccc(Cl)cc2)cc1`, the growth inhibition was 38%.

Consider `O/N=C(/C[n+]1csc2ccccc21)c1ccccc1`, for which the growth inhibition is 88% (active).

For `COc1ccc(C2Oc3c(cccc3OC)C=C2[N+](=O)[O-])cc1` (stereo not given), the growth inhibition is 98% (active).

On to `O=C(O)c1c2c(cc3c1CC1(Cc4cc5c(cc4C1=O)CCC5)C3)CCC2` (stereo not given), for which the growth inhibition was 55%.

Take `CSc1ncnc2ncn(C3OC(CO)C(O)C3O)c12` (stereo not given): the growth inhibition is -21%.

As to `CC1SC(=S)N(c2ccc(Cl)cc2)C1=O` (stereo not given), the growth inhibition is 69%.

Regarding `CCOC(=O)C(C(C)=O)C1=C(Cl)C(=O)c2ccccc2C1=O` (stereo not given), the growth inhibition is 99% (active).

In the case of `CC(C)(C)c1cc(C(O)(C(F)(F)F)C(F)(F)F)c(S)c(C(O)(C(F)(F)F)C(F)(F)F)c1`, the growth inhibition was 95% (active).

As to `O=[N+]([O-])C1C(c2ccccc2)CC=CC1N1CCCC1` (stereo not given), the growth inhibition was 98% (active).

For `COc1ccc2nc3cc(Cl)ccc3c(NCCNc3c4ccc(Cl)cc4nc4ccc(OC)cc34)c2c1`, the growth inhibition is 97% (active).

Regarding `CCN(CC)CCNc1nc(N)c2nc(-c3ccccc3)c(-c3ccccc3)nc2n1`, the growth inhibition is 56%.

For the molecule `CC(=O)OCC(=O)[C@@]1(O)CC[C@H]2[C@@H]3CCC4=CC(=O)C=C[C@]4(C)[C@@]3(F)[C@@H](O)C[C@@]21C`, the growth inhibition is 71% (active).

Regarding `O=Cc1cc(S(=O)(=O)c2ccc(O)c(C=O)c2)ccc1O`, the growth inhibition is 22%.

For `OCc1cccc2c1Oc1ccccc1S2`, the growth inhibition is 71% (active).

`O=C(CCN1CCCC1)c1ccc(Oc2ccc(F)cc2)cc1`: the growth inhibition was 56%.

With `Cc1ccccc1N1CCN(c2c3c(nc4ccccc24)CCCCC3)CC1`, the growth inhibition is 94% (active).

As for `CNC(Cc1ccccc1)c1ccc(OC)c2ccccc12` (stereo not given), the growth inhibition was 40%.

In the case of `CCCCN(CCCC)Cc1ccc(NC(C(=O)c2ccccc2)c2ccccc2)cc1` (stereo not given), the growth inhibition is 72% (active).

As for `CCS(=O)(=O)/C=C(\C#Cc1ccccc1)c1ccccc1`, the growth inhibition was 94% (active).

Regarding `CN(C)c1c([N+](=O)[O-])cc(N2C(=O)C=CC2=O)cc1[N+](=O)[O-]`, the growth inhibition is 96% (active).

On to `CNC(=N)c1ccc(NC(=N)c2ccc(NC(=O)c3ccc(C(=O)Nc4ccc(C(=N)Nc5ccc(C(=N)NC)cc5)cc4)cc3)cc2)cc1`, for which the growth inhibition was 69%.

For the molecule `O=[N+]([O-])c1ccc(-c2nc3ccc(F)cc3[nH]2)o1`, the growth inhibition is 99% (active).

For the molecule `CCCCCCC(=O)CC(SCCN)c1ccccc1Cl` (stereo not given), the growth inhibition is 55%.

With `O=C(CC(c1ccccc1Cl)C(C(=O)O)c1ccccc1)c1ccccc1` (stereo not given), the growth inhibition was 78% (active).

In the case of `CC([N+](=O)[O-])C1(O)C(=O)c2cccc3cccc1c23` (stereo not given), the growth inhibition is 86% (active).

Regarding `CC(=O)N(C1=C(Cl)C(=O)c2ccccc2C1=O)c1ccc(Cl)cc1`, the growth inhibition was 99% (active).

As to `CCOC(=N)CCCSSc1ccc(N=[N+]=[N-])cc1`, the growth inhibition was 99% (active).
